This is an account of results in PubChem BioAssay (Tox21).

The structures appear in SMILES notation. Values without a mark were called inactive. Results filed as inconclusive are left out. The source made the active and inactive calls. Unless noted, calls come from the whole dose curve; as a rule, active = well fitted curve in the direction sought with a large enough effect in the repeat runs; inconclusive = weak or mixed curves; inactive = no such curve, though single readings can be large; an effect the other way counts as inactive or inconclusive.

Assay [1] in a line: qHTS assay to identify small molecule agonists of the androgen receptor (AR) signaling pathway in the presence of an antagonist - cell viability counter screen (AID 1259379).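 For activity change, negative = cytotoxicity: MDA-kb2 human breast cancer cells carrying an MMTV luciferase reporter; series mostly up to about 92 µM.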 Note: nearly all actives have a fitted effect of over 25% in size. Note: potency is the fitted concentration of half-maximal effect. Put shortly: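 In MDA-kb2 cells (human breast carcinoma, MMTV-luciferase), compounds at 15 concentrations plus 3.0uM nilutamide; 16 hr, 37C, 0% CO2; CellTiter-Fluor fluorescence read for viability.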
A short description of assay [2]: qHTS assay to identify small molecule agonists of the estrogen receptor beta (ER-beta) signaling pathway - cell viability counter screen (AID 1259380). Note: nearly all actives have a fitted effect of over 30% in size. Note: potency is the fitted concentration of half-maximal effect. Put shortly:
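Viability of ER-beta-UAS-bla HEK293T cells was determined by CellTiter-Glo luminescence following 16 hr treatment with test compounds at 37C.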

For assay [3], the target named is Androgen receptor (Homo sapiens) (UniProt P10275). Kind of assay: qHTS assay to identify small molecule agonists of the androgen receptor (AR) signaling pathway in the presence of an antagonist (AID 1259381; calls by dose curve; note: nearly all actives have a fitted effect of over 15% in size). In outline:
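Here, 15-concentration compound series were pin-transferred onto MDA-kb2 MMTV-luciferase cells already dosed with nilutamide (3.0uM final). After 16hr at 37C, ONE-Glo was added and luminescence read 30min later at room temperature.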

A short description of assay [4]: qHTS assay to identify small molecule antagonists of the estrogen receptor beta (ER-beta) signaling pathway - cell viability counter screen (AID 1259382).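 Note: HEK293T cells carrying ER-beta-UAS-bla reporter stimulated with estradiol; series mostly up to about 92 µM; nearly all actives have a fitted effect of over 55% in size.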 In outline:
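Tox21 10K library tested in qHTS format on ER-beta-bla HEK293T cells stimulated with 1nM E2; 16 hr treatment at 37C. Same-well CellTiter-Glo luminescence served as the cell viability measure.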

Assay [5] in a line: qHTS assay to identify small molecule agonists or antagonists of the thyroid stimulating hormone receptor (TSHR) signaling pathway - wild type cell line counter screen (AID 1259384; calls by dose curve). Put shortly:
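Wild-type Hek293 cells, 800/well, 18 h at 37C, then compound with Ro20-1724 for 30 min RT. cAMP by HTRF (cAMP-d2/anti-cAMP cryptate), 1 h RT, fluorescence read. 15 concentrations, triplicates.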

Assay [6] deals with Thyrotropin receptor (Homo sapiens) (UniProt P16473). Kind of assay: qHTS assay to identify small molecule antagonists of the thyroid stimulating hormone receptor (TSHR) signaling pathway (AID 1259385; calls by dose curve; note: nearly all actives have a fitted effect of over 20% in size; note: potency is the fitted concentration of half-maximal effect). In outline: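 TSHR-HEK293 cells (800/well) plated 18 h, then compounds with Ro20-1724 and TSH at 1.5 ng/mL final, 30 min at room temperature. cAMP quantified by HTRF (cAMP-d2/anti-cAMP-cryptate, 1 h); 15 concentrations in triplicate.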
Sequence of Thyrotropin receptor (Homo sapiens) (P16473 whole entry, looked up): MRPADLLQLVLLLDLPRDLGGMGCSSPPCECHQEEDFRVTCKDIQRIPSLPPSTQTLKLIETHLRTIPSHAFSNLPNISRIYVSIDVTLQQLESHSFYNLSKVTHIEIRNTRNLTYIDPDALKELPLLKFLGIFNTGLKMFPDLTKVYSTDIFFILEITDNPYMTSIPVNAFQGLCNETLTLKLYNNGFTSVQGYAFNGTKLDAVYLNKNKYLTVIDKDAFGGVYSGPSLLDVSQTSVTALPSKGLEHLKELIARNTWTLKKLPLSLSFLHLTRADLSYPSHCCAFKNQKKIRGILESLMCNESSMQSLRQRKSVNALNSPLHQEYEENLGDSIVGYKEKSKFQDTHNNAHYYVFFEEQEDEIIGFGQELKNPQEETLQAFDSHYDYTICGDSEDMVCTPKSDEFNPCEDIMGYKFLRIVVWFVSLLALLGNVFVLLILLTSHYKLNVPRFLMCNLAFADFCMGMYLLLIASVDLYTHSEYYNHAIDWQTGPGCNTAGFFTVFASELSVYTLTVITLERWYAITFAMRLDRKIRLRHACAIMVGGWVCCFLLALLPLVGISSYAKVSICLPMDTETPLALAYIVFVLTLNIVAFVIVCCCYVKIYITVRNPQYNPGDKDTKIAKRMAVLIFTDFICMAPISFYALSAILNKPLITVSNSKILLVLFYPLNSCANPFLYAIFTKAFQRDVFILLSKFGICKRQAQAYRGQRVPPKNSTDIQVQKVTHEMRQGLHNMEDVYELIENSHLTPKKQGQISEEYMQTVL

Assay [7] in a line: qHTS assay to identify small molecule agonists of the estrogen receptor alpha (ER-alpha) signaling pathway in the presence of an antagonist - cell viability counter screen (AID 1259386). For activity change, negative = cytotoxicity: series mostly up to about 92 µM.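 Note: cells exposed to compounds for 22 h at 37 °C before the viability read; nearly all actives have a fitted effect of over 30% in size.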 Note: potency is the fitted concentration of half-maximal effect. In outline: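 Fluorescent CellTiter-Fluor viability signal from VM7Luc4E2 cells, with the reagent added during the final hour of a 22hr compound exposure at 37C in the presence of 10.0nM ICI-182,780.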

The target of assay [8] is Progesterone receptor (Homo sapiens) (UniProt P06401). Put plainly: qHTS assay to identify small molecule agonists of the progesterone receptor (PR) signaling pathway (AID 1346784; calls by dose curve; note: nearly all actives have a fitted effect of over 30% in size). In outline:
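Cells (PR-UAS-bla HEK 293T, GripTite) were plated in assay medium containing 2% charcoal-stripped FBS and incubated 6 hr. Test compounds in DMSO were added for 16 hr at 37C. FRET substrate was then loaded for 2 hr at room temperature before fluorescence reading.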

Assay [9] has the same target. Kind of assay: qHTS assay to identify small molecule antagonists of the progesterone receptor (PR) signaling pathway (AID 1346795; active = well fitted inhibition curve with a large enough effect in the signal ratio in the repeat runs, not every such curve was filed as active; the % refers to the signal ratio). In outline:
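Antagonist mode: compounds tested against 1 nM (final) promegestone stimulation in HEK293T cells expressing PR-UAS-bla reporter, 16 hr at 37C, 5% CO2; beta-lactamase activity detected via B/G FRET substrate after 2 hr at room temperature.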

A short description of assay [10]: qHTS assay to identify small molecule antagonists of the progesterone receptor (PR) signaling pathway - cell viability counter screen (AID 1346798). For activity change, negative = cytotoxicity: series mostly up to about 92 µM. Note: nearly all actives have a fitted effect of over 50% in size. Note: potency is the fitted concentration of half-maximal effect. In outline: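 Counter screen for cytotoxicity: viability of PR-UAS-bla HEK293T cells was measured with CellTiter-Glo luminescence following 16 hr compound exposure in the presence of R5020.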
Assay [11] in a line: qHTS assay to identify small molecule agonists of the progesterone receptor (PR) signaling pathway - cell viability counter screen (AID 1346799; calls by dose curve; note: nearly all actives have a fitted effect of over 45% in size). Put shortly:
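Cells (PR-UAS-bla HEK293T) are plated at 3,000/well in 2% charcoal-stripped FBS medium, rested 6 hr, dosed and incubated 16 hr at 37C. CellTiter-Glo is then added and luminescence measured after 30 min at room temperature.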

A short description of assay [12]: qHTS assay to identify small molecule antagonists of the TGF-beta/Smad signaling pathway - cell viability counter screen (AID 1346824). Note: nearly all actives have a fitted effect of over 50% in size. In outline: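 SBE-bla HEK 293T cells, incubated overnight, then compound plus 0.25 ng/mL TGF-beta1 (stock added) for 5 hr at 37 C. Viability was read in the same wells by CellTiter-Glo luminescence after 30 min at room temperature.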

Assay [13] can be described thus: qHTS assay to identify small molecule agonists of the TGF-beta/Smad signaling pathway - cell viability counter screen (AID 1346829). Note: top concentration of the series differs between compounds; nearly all actives have a fitted effect of over 45% in size. In outline: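 Same-well cytotoxicity: CellTiter-Glo added after the 2 hr room-temperature beta-lactamase substrate step, luminescence measured 30 min later; cells had 5 hr of compound at 37 C.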
Assay [14] can be described thus: qHTS assay to identify small molecule agonists of the TGF-beta/Smad signaling pathway (AID 1346859; active = well fitted activation curve with a large enough effect in the signal ratio in the repeat runs, not every such curve was filed as active; the % refers to the signal ratio; note: series mostly up to about 77 µM). Put shortly:
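Reporter line: HEK 293T with stably integrated SBE-controlled beta-lactamase. Compound exposure lasts 5 hr at 37 C and 5% CO2; substrate loading follows for 2 hr at room temperature, with emission read at 460 and 530 nm.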

Assay [15] deals with Thyrotropin-releasing hormone receptor (Homo sapiens) (UniProt P34981). Put plainly: qHTS assay to identify small molecule antagonists of the thyrotropin-releasing hormone receptor (TRHR) signaling pathway (AID 1346877; active = well fitted inhibition curve with a large enough effect in the repeat runs, not every such curve was filed as active; note: potency is the fitted concentration of half-maximal effect; for activity, negative = inhibition: series mostly up to about 51 µM). Put shortly: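 In this cell-based calcium flux format, HEK293 cells expressing TRHR received test compound for 5 min before the agonist TRH (1 nM final). Dye loading lasted 2 h at 37 °C.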
Sequence of Thyrotropin-releasing hormone receptor (Homo sapiens) (P34981 whole entry, looked up): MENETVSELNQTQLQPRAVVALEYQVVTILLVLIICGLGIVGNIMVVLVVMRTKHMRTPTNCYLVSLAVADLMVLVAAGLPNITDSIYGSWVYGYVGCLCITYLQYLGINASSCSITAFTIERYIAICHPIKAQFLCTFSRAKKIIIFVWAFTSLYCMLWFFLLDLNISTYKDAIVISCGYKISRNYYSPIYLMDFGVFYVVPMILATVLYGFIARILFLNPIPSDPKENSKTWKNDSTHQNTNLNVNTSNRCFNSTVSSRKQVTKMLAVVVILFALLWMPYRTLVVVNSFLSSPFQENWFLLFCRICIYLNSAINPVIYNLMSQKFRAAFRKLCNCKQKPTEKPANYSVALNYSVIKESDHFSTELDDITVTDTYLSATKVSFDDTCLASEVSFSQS

The target is the same in assay [16]. Put plainly: qHTS assay to identify small molecule agonists of the thyrotropin-releasing hormone receptor (TRHR) signaling pathway (AID 1346891; calls by dose curve; note: potency is the fitted concentration of half-maximal effect; for activation: series mostly up to about 58 µM). In outline: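 Cells: TRHR-Hek293, seeded and incubated 18 h. Dye loading: 2 h at 37 °C. Compound added from DMSO stock by pin tool. Read-out: kinetic calcium fluorescence over 3 min.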
Assay [17] in a line: Human pregnane X receptor (PXR) small molecule agonists, qHTS cell viability counter screen (AID 1346977). Note: nearly all actives have a fitted effect of over 50% in size. Note: potency is the fitted concentration of half-maximal effect. In outline: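 Cytotoxicity counter screen run in the same wells as the PXR luciferase assay, using PXR-Luc HepG2 cells in charcoal-stripped serum medium. Viability: CellTiter-Fluor fluorescence after 24hr compound treatment.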
The nature of assay [18]: Caspase-3/7 induction in HepG2 cells by small molecules, qHTS assay (AID 1346978). Note: nearly all actives have a fitted effect of over 15% in size. Note: potency is the fitted concentration of half-maximal effect. In outline: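 Wild-type HepG2 cells, 2,000/well, settled 5 hr at 37 C and 5% CO2, then compound-treated for 17 hr; caspase-3/7 activity read by luminescent Caspase-Glo 3/7 after 30 min at room temperature.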
The nature of assay [19]: Caspase-3/7 induction in CHO-K1 cells by small molecules, qHTS cell viability counter screen (AID 1346979). Note: nearly all actives have a fitted effect of over 35% in size. Note: potency is the fitted concentration of half-maximal effect. In outline: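 Cytotoxicity counter screen run in parallel with the caspase-3/7 assay: CHO-K1 cells, 16hr compound treatment at 37C, then CellTiter-Fluor for 1hr before fluorescence reading.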
Assay [20] deals with Estrogen receptor (Homo sapiens) (UniProt P03372). Put plainly: qHTS assay to identify small molecule agonists of the estrogen receptor alpha (ER-alpha) signaling pathway in the presence of an antagonist (AID 1259383; calls by dose curve; note: top concentration of the series differs between compounds; nearly all actives have a fitted effect of over 15% in size). In outline:
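In VM7Luc4E2 cells, 4,000 per well, compounds at 15 concentrations were co-incubated 22hr at 37C with 10.0nM final ICI-182,780. Luminescence from the stably transfected 4×ERE-luciferase reporter was recorded 30min after ONE-Glo addition.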
% is set by controls: 0 for no effect and ±100 for the full control effect.

Sequence of Progesterone receptor (Homo sapiens) (P06401 whole entry, looked up): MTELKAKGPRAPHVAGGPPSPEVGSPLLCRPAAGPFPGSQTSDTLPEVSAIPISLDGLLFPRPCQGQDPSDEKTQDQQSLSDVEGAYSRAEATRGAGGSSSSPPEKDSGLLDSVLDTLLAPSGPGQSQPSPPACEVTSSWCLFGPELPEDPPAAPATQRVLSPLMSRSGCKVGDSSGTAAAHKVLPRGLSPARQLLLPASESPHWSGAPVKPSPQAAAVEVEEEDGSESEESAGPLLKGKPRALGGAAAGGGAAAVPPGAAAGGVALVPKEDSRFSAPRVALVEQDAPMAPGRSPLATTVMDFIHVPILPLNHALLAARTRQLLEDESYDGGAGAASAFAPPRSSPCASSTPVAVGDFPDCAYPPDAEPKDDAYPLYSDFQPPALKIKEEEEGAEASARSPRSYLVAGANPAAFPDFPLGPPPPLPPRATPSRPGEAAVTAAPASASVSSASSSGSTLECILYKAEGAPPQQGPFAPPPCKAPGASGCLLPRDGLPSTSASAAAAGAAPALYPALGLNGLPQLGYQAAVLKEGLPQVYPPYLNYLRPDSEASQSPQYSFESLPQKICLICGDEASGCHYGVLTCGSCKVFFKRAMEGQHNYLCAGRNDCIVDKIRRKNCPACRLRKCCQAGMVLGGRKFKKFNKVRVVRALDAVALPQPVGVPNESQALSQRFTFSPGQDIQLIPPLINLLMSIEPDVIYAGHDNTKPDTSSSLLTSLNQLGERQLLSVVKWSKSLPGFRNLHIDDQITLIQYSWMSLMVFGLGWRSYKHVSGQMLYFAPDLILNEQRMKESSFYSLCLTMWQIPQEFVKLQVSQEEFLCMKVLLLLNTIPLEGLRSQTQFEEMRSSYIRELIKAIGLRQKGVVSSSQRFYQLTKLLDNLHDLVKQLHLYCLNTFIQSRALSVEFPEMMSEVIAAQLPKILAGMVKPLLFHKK
Sequence of Androgen receptor (Homo sapiens) (P10275 whole entry, looked up): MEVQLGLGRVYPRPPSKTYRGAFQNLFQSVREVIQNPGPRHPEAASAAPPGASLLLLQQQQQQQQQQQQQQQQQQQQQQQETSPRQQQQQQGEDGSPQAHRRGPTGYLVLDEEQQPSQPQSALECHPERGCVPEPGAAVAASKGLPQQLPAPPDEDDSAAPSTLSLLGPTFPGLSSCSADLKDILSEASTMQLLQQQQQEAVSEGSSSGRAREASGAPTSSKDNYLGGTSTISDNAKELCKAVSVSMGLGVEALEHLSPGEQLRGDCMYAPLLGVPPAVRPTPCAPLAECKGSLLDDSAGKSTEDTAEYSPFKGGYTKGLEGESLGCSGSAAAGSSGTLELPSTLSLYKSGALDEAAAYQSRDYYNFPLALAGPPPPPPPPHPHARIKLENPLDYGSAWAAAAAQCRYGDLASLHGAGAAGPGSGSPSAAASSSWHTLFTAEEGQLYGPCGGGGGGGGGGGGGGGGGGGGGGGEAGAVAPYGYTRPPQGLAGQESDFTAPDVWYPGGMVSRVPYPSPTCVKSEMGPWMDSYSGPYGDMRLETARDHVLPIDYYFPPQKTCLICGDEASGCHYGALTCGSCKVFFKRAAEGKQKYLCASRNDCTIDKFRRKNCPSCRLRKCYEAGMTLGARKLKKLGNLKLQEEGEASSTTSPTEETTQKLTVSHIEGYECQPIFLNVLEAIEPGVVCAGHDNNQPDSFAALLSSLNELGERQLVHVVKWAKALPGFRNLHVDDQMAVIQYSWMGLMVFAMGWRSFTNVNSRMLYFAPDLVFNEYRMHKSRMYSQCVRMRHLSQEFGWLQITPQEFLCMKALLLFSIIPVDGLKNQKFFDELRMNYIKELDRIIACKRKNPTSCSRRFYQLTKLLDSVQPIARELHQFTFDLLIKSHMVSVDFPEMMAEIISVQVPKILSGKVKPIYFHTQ
Sequence of Estrogen receptor (Homo sapiens) (P03372 whole entry, looked up): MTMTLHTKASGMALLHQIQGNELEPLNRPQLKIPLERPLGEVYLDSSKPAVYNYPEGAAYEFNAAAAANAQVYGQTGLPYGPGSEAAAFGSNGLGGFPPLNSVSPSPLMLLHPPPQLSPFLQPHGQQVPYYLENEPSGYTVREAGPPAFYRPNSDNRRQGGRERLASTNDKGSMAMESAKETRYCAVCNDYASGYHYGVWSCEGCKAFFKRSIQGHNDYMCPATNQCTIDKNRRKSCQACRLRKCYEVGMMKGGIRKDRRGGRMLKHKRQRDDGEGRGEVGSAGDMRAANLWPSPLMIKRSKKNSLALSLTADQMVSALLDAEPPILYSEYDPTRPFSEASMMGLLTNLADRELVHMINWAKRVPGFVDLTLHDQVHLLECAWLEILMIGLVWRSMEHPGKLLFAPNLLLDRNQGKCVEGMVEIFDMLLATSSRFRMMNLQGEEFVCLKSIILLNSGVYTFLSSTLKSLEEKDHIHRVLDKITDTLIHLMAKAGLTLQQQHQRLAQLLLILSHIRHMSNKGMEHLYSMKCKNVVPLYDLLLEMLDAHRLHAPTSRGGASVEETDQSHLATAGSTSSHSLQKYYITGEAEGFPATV

For `CCn1c2ccccc2c2ccccc21`, the Potency result in assay [1], in assay [2], in assay [3], in assay [4], in [5] and in assay [6] was “inactive” throughout. For the same compound, the Potency entry in assay [7], in assay [9], in [10], in assay [11], in assay [12] and in assay [13] was “inactive” each time. The Potency result in assay [15], in assay [16], in assay [17], in assay [18] and in assay [19] was “inactive” throughout. Also, the call in [8] and in assay [14] was inactive.

For `COc1cc(C(C)C)ccc1C`, the activity change, negative = cytotoxicity in [1] is 2.05% [at 19 µM]; in [2] it was 2.27% [at 19 µM]; in assay [4], -0.566% [at 19 µM]; in [7], -2.95% [at 19 µM]; in assay [10], -15.7% [at 18.9 µM]; in assay [11] it was -8.49% [at 19 µM]. Also, the activity change, negative = cytotoxicity is 6.13% [at 15.8 µM] in assay [13], 1.46% [at 19 µM] in assay [17] and -7.98% [at 19 µM] in [19]. The activation in [3] was 0.232% [at 19 µM]; in [8], 2.45% [at 19 µM]; in assay [14], 5.38% [at 15.8 µM]; in assay [16], 0.0321% [at 11.8 µM]. For the same compound, in [5], the cAMP activity change is 3.96% [at 18.9 µM, hits give high values]. Also, the activity change, negative = inhibition in assay [6] was -0.443% [at 19 µM]; in assay [9], 2.91% [at 18.9 µM]. The viability change, negative = cytotoxic in assay [12] is -0.209% [at 15.8 µM]. Also, the activity, negative = inhibition in assay [15] is -0.302% [at 10.5 µM]. For the same compound, the caspase activation in [18] is 0.0291% [at 19 µM].

Take `O=C1OC2(c3ccccc31)c1ccc(O)c(Br)c1Oc1c2ccc(O)c1Br`: the Potency was 61.1 µM (active) in assay [1]; 48.6 µM (active) in assay [6]; 30.6 µM (active) in assay [7]; 1.2 µM (active) in [15]; 3.89 µM (active) in assay [16]; 27.3 µM (active) in assay [19]. The Potency result in assay [2], in [3], in assay [4], in assay [10], in assay [12] and in [13] was “inactive” throughout. Moreover, the Potency entry in assay [17] and in assay [18] was “inactive” in each case.

Consider `O=C1CCC(=O)N1`, for which the Potency entry in assay [1], in assay [2], in assay [3], in [4], in assay [5] and in assay [6] was “inactive” in each case. The Potency result in [7], in assay [10], in assay [11], in assay [12], in assay [13] and in assay [15] was “inactive” throughout. The Potency result in assay [16], in assay [17], in assay [18] and in assay [19] was “inactive” each time. Also, the result in assay [8] and in [14] was inactive.

`CSc1ccc(O)cc1C`: the Potency entry in assay [1], in assay [3], in assay [20], in assay [5], in assay [6] and in [7] was “inactive” throughout. In addition, the Potency result in assay [12], in [13] and in [18] was “inactive” each time. Further, the Potency in assay [2] and in assay [10] was 61.1 µM (active) each time. The call in assay [8] and in assay [14] was inactive.

Turning to `CN1CC[C@H](c2c(O)cc(O)c3c(=O)cc(-c4ccccc4Cl)oc23)[C@H](O)C1`, the Potency result in assay [1], in [2], in [3], in assay [4], in assay [7] and in [12] was “inactive” each time. Further, in [13], the Potency entry is “inactive”. Besides, the Potency is 0.0944 µM (active) in [17], 0.237 µM (active) in assay [18] and 0.0944 µM (active) in assay [19].

On to `CCCCCCCCSCc1cc(C)c(O)c(CSCCCCCCCC)c1`, for which the Potency result in assay [1], in assay [2], in assay [3], in [4], in assay [5] and in [6] was “inactive” each time. Moreover, the Potency result in [7], in [10], in assay [11], in assay [12], in assay [13] and in assay [15] was “inactive” in each case. Further, the Potency result in assay [16], in assay [17] and in [18] was “inactive” in each case. The result in [8] and in assay [14] was inactive. The Potency in [19] is 68.6 µM (active).
